Records with an inconclusive call do not appear. Active and inactive are the calls of the source. How the source made its calls: active means hit-call score of the fitted dose curve at least 0.9, where 1 is the maximum; inconclusive means response in the unintended direction; inactive means score below 0.9.
What was measured:
[1] = molecular target: human Serotonin, 5-Hydroxytryptamine Receptor 5A (5HT5A), HTR5A (gene 3361) (UniProt P47898); test: NVS_GPCR_h5HT5A: NovaScreen (NVS) G Protein-Coupled Receptor Assay for human Serotonin, 5-Hydroxytryptamine Receptor 5A (5HT5A) (AID 2283251)
In short: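 Membranes from HEK293 cells, radioligand binding read by filtration and scintillation after 1 h. Single-concentration duplicate testing at 25 uM, then concentration-response for actives; positive-direction fitting relative to DMSO.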

[2] = molecular target: human Serotonin, 5-Hydroxytryptamine Receptor 6 (5HT6), HTR6 (gene 3362) (UniProt P50406); test: NVS_GPCR_h5HT6: NovaScreen (NVS) G Protein-Coupled Receptor Assay for human Serotonin, 5-Hydroxytryptamine Receptor 6 (5HT6) (AID 2283253)
In short: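 Filter scintillation counting of radioligand displacement from HEK293-expressed 5HT6, 1 hour post-dose, with loss of signal relative to DMSO. Single 25 uM duplicates first, with concentration series for confirmation.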

[3] = molecular target: guinea pig Opioid, Kappa 1 Receptor (OpiateK), OPRK1 (gene 100135587) (UniProt P41144); test: NVS_GPCR_gOpiateK: NovaScreen (NVS) G Protein-Coupled Receptor Assay for guinea pig Opioid, Kappa 1 Receptor (OpiateK) (AID 2283252);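 further: radioligand displacement from kappa opioid receptor in guinea pig cerebellar membranes; active means reduced radioligand binding relative to DMSO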
In short: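 Cell-free tissue prep: guinea pig cerebellar membranes, radioligand displacement, 2 h incubation. Readout: filtration plus scintillation counting. Primary single-point 25 uM duplicate; actives retested in concentration series; DMSO negative control.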

[4] = molecular target: rat Constitutive Nitric Oxide Synthase (CNOS), Nos1 (gene 24598) (UniProt P29476); test: NVS_ENZ_rCNOS: NovaScreen (NVS) Enzymatic Assay for rat Constitutive Nitric Oxide Synthase (CNOS) (AID 2283236)
In short: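 Single 25 uM duplicate screen, then concentration series to 50 uM for chemicals meeting threshold. Rat brain membrane-derived CNOS activity detected radiometrically by filtration and scintillation counting, 1 h after compound addition; DMSO as baseline.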

[5] = molecular target: sheep Cyclooxygenase-1 (Cox1), PTGS1 (gene 443551) (UniProt P05979); test: NVS_ENZ_oCOX1: NovaScreen (NVS) Enzymatic Assay for sheep Cyclooxygenase-1 (Cox1) (AID 2283239);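 further: actives reduce cyclooxygenase activity so potencies are for inhibitors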
In short: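 Colorimetric enzyme readout using sheep seminal-vesicle cyclooxygenase-1, measured 0.66 h post-dosing. Single-concentration duplicates at 25 uM first, then concentration series for actives, with DMSO as baseline and plate controls.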

[6] = molecular target: rat Acetylcholinesterase (AChE), Ache (gene 83817) (UniProt P37136); test: NVS_ENZ_rAChE: NovaScreen (NVS) Enzymatic Assay for rat Acetylcholinesterase (AChE) (AID 2283233)
In short: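 Compounds first screened at 25 uM in duplicate, then those passing threshold tested in concentration series up to 50 uM, against AChE from rat brain membranes. Enzyme activity read by absorbance at 0.33 h; inhibition scored versus DMSO.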

[7] = molecular target: rat Monoamine Oxidase, MAO-B, Peripheral (MAOBP), Maob (gene 25750) (UniProt P19643); test: NVS_ENZ_rMAOBP: NovaScreen (NVS) Enzymatic Assay for rat Monoamine Oxidase, MAO-B, Peripheral (MAOBP) (AID 2283242)
[8] = tested on: guinea pig Muscarinic, Peripheral (Mperiperal) Receptor, Non-selective Binding, gene 100379235; test: NVS_GPCR_gMPeripheral_NonSelective: NovaScreen (NVS) G Protein-Coupled Receptor Assay for guinea pig Muscarinic, Peripheral (Mperiperal) Receptor, Non-selective Binding (AID 2283250)
In short: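 Screened in duplicate at 25 uM, hits retested in concentration series to 50 uM max, using bladder membrane radioligand displacement from guinea pig. Filtration and scintillation counting 1 h post-dose, fitted relative to DMSO.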

[9] = tested on: rat Monoamine Oxidase, MAO-A, Peripheral (MAOAP), gene 29253; test: NVS_ENZ_rMAOAP: NovaScreen (NVS) Enzymatic Assay for rat Monoamine Oxidase, MAO-A, Peripheral (MAOAP) (AID 2283237)
In short: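 Scintillation counting tracked MAO-A activity in a cell-free rat liver mitochondrial membrane prep, read 1.17 hours after compound addition. Single-point duplicate testing at 25 uM preceded concentration-response follow-up; activity was fitted relative to DMSO.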

[10] = tested on: rat Monoamine Oxidase, MAO-A, Central (MAOAC), gene 29253; test: NVS_ENZ_rMAOAC: NovaScreen (NVS) Enzymatic Assay for rat Monoamine Oxidase, MAO-A, Central (MAOAC) (AID 2283243);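 further: potency refers to inhibition seen as signal drop below DMSO baseline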
In short: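 Scintillation read-out of MAO-A activity in rat brain lysate, 1.5 h post-dosing. Primary single-concentration screen: 25 uM, duplicate; actives re-tested in concentration series. DMSO = negative control/baseline.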

[11] = molecular target: human Serotonin, 5-Hydroxytryptamine Receptor 7 (5HT7), HTR7 (gene 3363) (UniProt P34969); test: NVS_GPCR_h5HT7: NovaScreen (NVS) G Protein-Coupled Receptor Assay for human Serotonin, 5-Hydroxytryptamine Receptor 7 (5HT7) (AID 2283255);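 further: hits reduce specific radioligand binding relative to DMSO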
In short: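 Filter-bound radioactivity counted after 1 h, with loss of specific radioligand binding fitted against DMSO. Membrane protein came from CHO cells expressing human 5HT7. Chemicals were tested first at 25 uM in duplicate, then in concentration series if active.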

[12] = molecular target: rat Monoamine Oxidase, MAO-B, Central (MAOBC), Maob (gene 25750) (UniProt P19643); test: NVS_ENZ_rMAOBC: NovaScreen (NVS) Enzymatic Assay for rat Monoamine Oxidase, MAO-B, Central (MAOBC) (AID 2283238)
In short: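 Cell-free radiometric assay, rat brain lysate. Read-out: scintillation counts, 1.17 h post-dosing. Screen 25 uM in duplicate; actives (e.g. ≥30% inhibition) then singleton concentration-response, max 50 uM. Activity loss fitted relative to DMSO.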

[13] = molecular target: human Adenosine A2a Receptor (AdoRA2a), ADORA2A (gene 135) (UniProt P29274); test: NVS_GPCR_hAdoRA2a: NovaScreen (NVS) G Protein-Coupled Receptor Assay for human Adenosine A2a Receptor (AdoRA2a) (AID 2283256)
In short: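 HEK293-derived receptor preparation, radioligand displacement, 1.5 h, filtration + scintillation read. Loss of bound signal scored vs DMSO. Single-point 25 uM in duplicate first, then concentration-response for actives.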

[14] = tested on: guinea pig Leukotriene B4 Receptor (LTB4), gene 100379538; test: NVS_GPCR_gLTB4: NovaScreen (NVS) G Protein-Coupled Receptor Assay for guinea pig Leukotriene B4 Receptor (LTB4) (AID 2283247)
In short: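 Membranes from guinea pig spleen incubated 2 h with radioligand and compound; bound counts measured by filtration and scintillation. Screened first at 25 uM in duplicate, then actives titrated to a 50 uM top concentration relative to DMSO.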

[15] = molecular target: guinea pig Leukotriene D4 Receptor (LTD4), CYSLTR1 (gene 100135514) (UniProt Q2NNR5); test: NVS_GPCR_gLTD4: NovaScreen (NVS) G Protein-Coupled Receptor Assay for guinea pig Leukotriene D4 Receptor (LTD4) (AID 2283248)
In short: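 Guinea pig lung membrane preparation; bound radioligand measured by filter scintillation after 1 h, loss of signal versus DMSO marking displacement. Compounds tested at 25 uM in duplicate, hits retested to max 50 uM.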

human Serotonin, 5-Hydroxytryptamine Receptor 6 (5HT6), HTR6 (gene 3362), sequence (P50406 whole entry, looked up): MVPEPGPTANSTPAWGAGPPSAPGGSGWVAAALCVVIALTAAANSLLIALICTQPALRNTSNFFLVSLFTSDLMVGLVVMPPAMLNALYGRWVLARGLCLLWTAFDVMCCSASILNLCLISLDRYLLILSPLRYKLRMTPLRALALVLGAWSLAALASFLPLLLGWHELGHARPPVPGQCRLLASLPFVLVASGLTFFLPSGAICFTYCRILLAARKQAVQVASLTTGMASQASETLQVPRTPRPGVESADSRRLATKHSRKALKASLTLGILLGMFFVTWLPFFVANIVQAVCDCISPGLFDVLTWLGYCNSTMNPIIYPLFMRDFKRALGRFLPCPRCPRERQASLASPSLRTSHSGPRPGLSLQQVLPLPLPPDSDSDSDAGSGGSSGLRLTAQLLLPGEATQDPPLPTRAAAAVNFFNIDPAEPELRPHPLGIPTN
rat Constitutive Nitric Oxide Synthase (CNOS), Nos1 (gene 24598), sequence (P29476 whole entry, looked up): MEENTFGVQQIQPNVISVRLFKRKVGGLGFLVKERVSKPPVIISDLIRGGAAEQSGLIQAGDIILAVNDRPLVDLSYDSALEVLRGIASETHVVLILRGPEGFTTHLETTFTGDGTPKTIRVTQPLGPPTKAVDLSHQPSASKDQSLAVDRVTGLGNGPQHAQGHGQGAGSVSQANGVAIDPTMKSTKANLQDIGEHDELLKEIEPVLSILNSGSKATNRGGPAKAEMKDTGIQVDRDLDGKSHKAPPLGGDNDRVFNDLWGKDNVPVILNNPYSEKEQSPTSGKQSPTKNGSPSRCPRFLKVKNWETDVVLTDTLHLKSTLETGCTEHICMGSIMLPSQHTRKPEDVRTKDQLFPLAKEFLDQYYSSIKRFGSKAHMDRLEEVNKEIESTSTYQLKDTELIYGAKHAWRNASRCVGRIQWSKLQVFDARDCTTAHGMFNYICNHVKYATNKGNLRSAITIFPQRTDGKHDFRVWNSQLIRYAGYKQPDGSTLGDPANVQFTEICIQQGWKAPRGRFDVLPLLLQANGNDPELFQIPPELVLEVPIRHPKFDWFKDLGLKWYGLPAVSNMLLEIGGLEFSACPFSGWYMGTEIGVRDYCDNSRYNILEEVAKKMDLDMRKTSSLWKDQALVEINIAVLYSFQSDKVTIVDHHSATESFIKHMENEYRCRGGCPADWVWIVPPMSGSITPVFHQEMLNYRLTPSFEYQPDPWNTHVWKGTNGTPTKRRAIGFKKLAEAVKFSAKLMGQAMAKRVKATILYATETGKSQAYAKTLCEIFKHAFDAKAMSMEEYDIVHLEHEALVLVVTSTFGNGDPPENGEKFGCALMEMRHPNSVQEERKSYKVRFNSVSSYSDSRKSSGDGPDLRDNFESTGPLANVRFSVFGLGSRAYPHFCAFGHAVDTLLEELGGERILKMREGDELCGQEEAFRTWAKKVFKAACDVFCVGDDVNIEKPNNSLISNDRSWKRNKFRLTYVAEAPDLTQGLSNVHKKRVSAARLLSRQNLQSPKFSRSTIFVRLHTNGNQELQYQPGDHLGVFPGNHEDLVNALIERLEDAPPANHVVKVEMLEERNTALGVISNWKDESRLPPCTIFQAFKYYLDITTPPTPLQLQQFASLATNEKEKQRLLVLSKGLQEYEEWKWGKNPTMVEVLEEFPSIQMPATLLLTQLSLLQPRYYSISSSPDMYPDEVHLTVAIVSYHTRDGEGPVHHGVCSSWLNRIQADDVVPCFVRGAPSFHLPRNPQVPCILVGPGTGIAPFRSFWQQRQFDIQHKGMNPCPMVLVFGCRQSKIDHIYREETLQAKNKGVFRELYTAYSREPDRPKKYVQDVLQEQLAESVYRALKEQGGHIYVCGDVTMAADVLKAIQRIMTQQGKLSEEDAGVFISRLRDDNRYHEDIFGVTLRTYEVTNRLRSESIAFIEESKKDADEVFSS
rat Acetylcholinesterase (AChE), Ache (gene 83817), sequence (P37136 whole entry, looked up): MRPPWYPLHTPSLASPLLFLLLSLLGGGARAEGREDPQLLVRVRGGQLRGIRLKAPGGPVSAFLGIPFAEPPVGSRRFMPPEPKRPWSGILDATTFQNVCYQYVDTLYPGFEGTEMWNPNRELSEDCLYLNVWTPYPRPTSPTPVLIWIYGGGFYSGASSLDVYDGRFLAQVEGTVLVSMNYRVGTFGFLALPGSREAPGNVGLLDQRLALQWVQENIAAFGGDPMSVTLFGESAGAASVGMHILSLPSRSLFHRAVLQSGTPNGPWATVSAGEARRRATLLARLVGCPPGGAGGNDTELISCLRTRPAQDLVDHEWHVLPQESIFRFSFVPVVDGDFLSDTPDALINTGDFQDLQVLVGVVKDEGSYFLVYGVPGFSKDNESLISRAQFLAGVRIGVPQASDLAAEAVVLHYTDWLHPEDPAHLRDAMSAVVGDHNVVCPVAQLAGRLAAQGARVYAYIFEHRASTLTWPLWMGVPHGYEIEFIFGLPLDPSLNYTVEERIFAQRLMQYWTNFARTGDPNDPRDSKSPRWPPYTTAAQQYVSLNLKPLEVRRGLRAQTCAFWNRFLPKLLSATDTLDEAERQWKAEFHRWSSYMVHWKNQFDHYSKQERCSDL
rat Monoamine Oxidase, MAO-B, Central (MAOBC), Maob (gene 25750), sequence (P19643 whole entry, looked up): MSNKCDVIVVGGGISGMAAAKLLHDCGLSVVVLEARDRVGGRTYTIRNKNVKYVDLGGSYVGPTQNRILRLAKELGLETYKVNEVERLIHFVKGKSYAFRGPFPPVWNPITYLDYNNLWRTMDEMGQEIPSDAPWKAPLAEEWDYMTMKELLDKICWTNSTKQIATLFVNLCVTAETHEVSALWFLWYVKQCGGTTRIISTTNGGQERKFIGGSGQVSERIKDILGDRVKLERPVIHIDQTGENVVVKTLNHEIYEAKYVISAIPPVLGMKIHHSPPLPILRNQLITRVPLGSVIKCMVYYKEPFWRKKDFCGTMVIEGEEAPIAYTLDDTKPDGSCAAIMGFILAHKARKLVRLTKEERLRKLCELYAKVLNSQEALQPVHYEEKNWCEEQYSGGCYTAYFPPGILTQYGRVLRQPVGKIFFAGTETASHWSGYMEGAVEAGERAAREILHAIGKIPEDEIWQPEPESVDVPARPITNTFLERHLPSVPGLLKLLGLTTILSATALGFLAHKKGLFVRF
sheep Cyclooxygenase-1 (Cox1), PTGS1 (gene 443551), sequence (P05979 whole entry, looked up): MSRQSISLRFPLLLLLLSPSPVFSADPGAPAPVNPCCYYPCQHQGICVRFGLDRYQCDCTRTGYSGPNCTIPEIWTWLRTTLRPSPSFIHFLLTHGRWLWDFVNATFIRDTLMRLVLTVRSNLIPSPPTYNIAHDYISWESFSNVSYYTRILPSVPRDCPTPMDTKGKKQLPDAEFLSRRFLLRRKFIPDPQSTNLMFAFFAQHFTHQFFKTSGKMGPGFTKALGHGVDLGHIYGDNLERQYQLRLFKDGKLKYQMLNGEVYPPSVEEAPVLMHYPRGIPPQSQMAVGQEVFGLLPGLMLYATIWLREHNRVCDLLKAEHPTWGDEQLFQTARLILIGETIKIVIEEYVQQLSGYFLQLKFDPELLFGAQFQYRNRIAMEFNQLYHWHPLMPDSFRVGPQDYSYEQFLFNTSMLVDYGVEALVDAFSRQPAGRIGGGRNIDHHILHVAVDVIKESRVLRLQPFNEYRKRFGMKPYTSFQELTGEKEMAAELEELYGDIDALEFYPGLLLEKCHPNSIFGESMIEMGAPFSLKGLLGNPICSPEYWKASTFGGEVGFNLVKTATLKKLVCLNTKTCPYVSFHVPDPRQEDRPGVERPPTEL
human Serotonin, 5-Hydroxytryptamine Receptor 5A (5HT5A), HTR5A (gene 3361), sequence (P47898 whole entry, looked up): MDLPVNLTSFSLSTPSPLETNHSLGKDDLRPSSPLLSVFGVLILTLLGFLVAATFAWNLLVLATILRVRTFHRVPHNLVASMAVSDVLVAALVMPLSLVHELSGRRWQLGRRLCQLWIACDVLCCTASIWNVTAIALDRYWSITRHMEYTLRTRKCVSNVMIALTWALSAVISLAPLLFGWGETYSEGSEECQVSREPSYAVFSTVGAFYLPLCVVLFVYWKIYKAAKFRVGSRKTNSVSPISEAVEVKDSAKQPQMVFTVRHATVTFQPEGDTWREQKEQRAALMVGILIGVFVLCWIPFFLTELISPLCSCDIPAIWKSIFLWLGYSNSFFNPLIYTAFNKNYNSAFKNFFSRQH
human Adenosine A2a Receptor (AdoRA2a), ADORA2A (gene 135), sequence (P29274 whole entry, looked up): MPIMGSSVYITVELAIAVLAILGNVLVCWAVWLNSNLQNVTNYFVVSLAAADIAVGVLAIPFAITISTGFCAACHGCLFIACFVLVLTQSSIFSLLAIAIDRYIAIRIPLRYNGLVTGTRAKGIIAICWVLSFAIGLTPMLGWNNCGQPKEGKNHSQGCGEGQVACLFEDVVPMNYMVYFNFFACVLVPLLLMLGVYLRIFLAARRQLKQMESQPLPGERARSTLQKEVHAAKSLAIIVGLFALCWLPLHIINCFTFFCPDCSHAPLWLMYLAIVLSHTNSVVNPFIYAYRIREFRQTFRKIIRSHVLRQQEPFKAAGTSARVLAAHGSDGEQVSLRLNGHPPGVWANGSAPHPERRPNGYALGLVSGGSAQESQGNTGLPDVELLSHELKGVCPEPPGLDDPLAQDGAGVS
rat Monoamine Oxidase, MAO-B, Peripheral (MAOBP), Maob (gene 25750), sequence (P19643 whole entry, looked up): as the sequence (P19643 whole entry, looked up) above
human Serotonin, 5-Hydroxytryptamine Receptor 7 (5HT7), HTR7 (gene 3363), sequence (P34969 whole entry, looked up): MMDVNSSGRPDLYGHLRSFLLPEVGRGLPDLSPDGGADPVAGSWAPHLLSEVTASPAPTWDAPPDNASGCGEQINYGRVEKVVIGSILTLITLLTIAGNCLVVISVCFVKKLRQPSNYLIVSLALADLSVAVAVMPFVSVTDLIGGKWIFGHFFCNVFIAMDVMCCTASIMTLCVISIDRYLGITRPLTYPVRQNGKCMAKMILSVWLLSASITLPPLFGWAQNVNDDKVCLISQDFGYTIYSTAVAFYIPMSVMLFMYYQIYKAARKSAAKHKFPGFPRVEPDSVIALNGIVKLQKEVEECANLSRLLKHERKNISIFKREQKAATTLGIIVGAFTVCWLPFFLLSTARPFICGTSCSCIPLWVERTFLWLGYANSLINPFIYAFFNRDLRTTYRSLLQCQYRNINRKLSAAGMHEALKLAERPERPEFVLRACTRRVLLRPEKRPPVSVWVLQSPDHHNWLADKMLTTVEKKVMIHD

With `CC(C)(C)C(O)/C(=C\c1ccc(Cl)cc1Cl)n1cncn1` (stereo not drawn) the outcome [1] was “inactive” and the outcome [2] was “inactive”.

With `CCOCN(C(=O)CCl)c1c(C)cccc1CC` the outcome [3] was “inactive” and the outcome [2] was “inactive”.

In the case of `CCN(CC)C(=O)SCc1ccc(Cl)cc1`, the outcome [4] is reported as “inactive” and the outcome [1] is reported as “inactive”.

With `CC1(c2ccc(Oc3ccccc3)cc2)OC(=O)N(Nc2ccccc2)C1=O` (stereo not drawn) the outcome [5] was “inactive”.

`COP(=O)(OC)OC=C(Cl)Cl` was tested, and the AC50 [6] was 6.37 µM (active) and the outcome [5] was “inactive”.

With `CCC(C)(C)C(=O)OC1=C(c2ccc(Cl)cc2Cl)C(=O)OC12CCCCC2` the outcome [1] was “inactive”.

For `N#Cc1c(Cl)c(Cl)c(Cl)c(C#N)c1Cl`, the outcome [6] was “inactive” and the outcome [2] was “inactive”.

With `CC(C)N(C(=O)COc1nnc(C(F)(F)F)s1)c1ccc(F)cc1` the AC50 [6] was 14.2 µM (active).

With `O=C1c2ccccc2C(=O)N1SC(Cl)(Cl)Cl` the AC50 [4] was 2.25 µM (active), the outcome [7] was “inactive” and the outcome [8] was “inactive”. The outcome [1] was “inactive” and the AC50 [2] was 16.3 µM (active).

`Oc1cc(Cl)ccc1Oc1ccc(Cl)cc1Cl` was tested, and the outcome [9] was “inactive”, the outcome [5] was “inactive” and the outcome [7] was “inactive”. For the same compound, the AC50 [10] was 38.9 µM (active) and the outcome [11] was “inactive”.

For `O=S1OCC2C(CO1)C1(Cl)C(Cl)=C(Cl)C2(Cl)C1(Cl)Cl` (stereo not drawn), the outcome [1] was “inactive”.

With `C#CCN1C(=O)COc2cc(F)c(N3C(=O)C4=C(CCCC4)C3=O)cc21` the AC50 [12] was 25 µM (active), the AC50 [5] was 1.11 µM (active) and the AC50 [10] was 6.93 µM (active).

In the case of `ClC1C(Cl)C(Cl)C(Cl)C(Cl)C1Cl` (stereo not drawn), the AC50 [13] is reported as 15.6 µM (active).

In the case of `COP(=S)(OC)Oc1ccc([N+](=O)[O-])cc1`, the outcome [6] is reported as “inactive”, the outcome [12] is reported as “inactive” and the AC50 [14] is reported as 10.5 µM (active).

`CCCN(CCC)c1c([N+](=O)[O-])cc(C(F)(F)F)cc1[N+](=O)[O-]` was tested, and the AC50 [5] was 12.8 µM (active) and the AC50 [1] was 6.21 µM (active).

With `CCCN(CCOc1c(Cl)cc(Cl)cc1Cl)C(=O)n1ccnc1` the outcome [4] was “inactive”, the AC50 [10] was 8.15 µM (active) and the outcome [1] was “inactive”. The outcome [3] was “inactive” and the AC50 [11] was 13.3 µM (active).

With `CCc1ccc(C(=O)NN(C(=O)c2cc(C)cc(C)c2)C(C)(C)C)cc1` the outcome [8] was “inactive”.

`COC(=O)c1ccccc1S(=O)(=O)NC(=O)N(C)c1nc(C)nc(OC)n1` was tested, and the outcome [12] was “inactive”.

In the case of `Cc1cc(C)nc(NC(=O)NS(=O)(=O)c2ccccc2C(=O)OC2COC2)n1`, the AC50 [4] is reported as 2.58 µM (active).

With `CCC(C)(NC(=O)c1cc(Cl)c(C)c(Cl)c1)C(=O)CCl` (stereo not drawn) the outcome [1] was “inactive”.

For `O=C(O)C(F)(F)C(F)(F)C(F)(F)C(F)(F)C(F)(F)C(F)(F)C(F)(F)F`, the outcome [5] was “inactive”, the AC50 [14] was 18.5 µM (active) and the outcome [15] was “inactive”. The outcome [8] was “inactive”, the outcome [1] was “inactive” and the AC50 [13] was 11 µM (active).

Source: PubChem BioAssay (EPA / NIEHS)
